Rab9 promoter act: activates the Rab9 promoter. Huh7 Rab9 promoter-luciferase reporter, luminescence, 24 h. Potency, µM (doses to about 9.22 µM), usual class: activators. actives 2.8% (n = 320,000); note: nearly all actives have a fitted effect of over 60% in size
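Using Huh7 cells stably transfected with Rab9 promoter–luciferase, compounds were incubated 24 h at 37 °C, 5% CO2; luciferase luminescence was read 10 min after reagent addition.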
SMN2 splice up: enhancers of SMN2 splice variant expression. Potency, µM (titrated, usually from 46.1 µM), most hits filed as activators. actives 2.8% (n = 210,000). HEK293 SMN2-luciferase splicing reporter, luminescence, 30-36 h; note: nearly all actives have a fitted effect of over 55% in size
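HEK293 cells carry an SMN2 minigene-luciferase reporter in which exon 7 inclusion puts luciferase in frame. Cells were seeded at 2000 cells/well, attached for 10-12 hours, then exposed to compounds for 30-36 hours at 37C before ONE-Glo luminescence.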
FLuc counter: inhibits or activates purified firefly luciferase, miR-21 counter-screen; P08659; purified FLuc, Km substrates, luminescence inhibition; Potency, µM (highest dose often 57.5 µM), hits mostly inhibitors; actives 6.9% (n = 360,000); note: nearly all actives have a fitted effect of over 55% in size
Target sequence (P08659 whole entry, looked up): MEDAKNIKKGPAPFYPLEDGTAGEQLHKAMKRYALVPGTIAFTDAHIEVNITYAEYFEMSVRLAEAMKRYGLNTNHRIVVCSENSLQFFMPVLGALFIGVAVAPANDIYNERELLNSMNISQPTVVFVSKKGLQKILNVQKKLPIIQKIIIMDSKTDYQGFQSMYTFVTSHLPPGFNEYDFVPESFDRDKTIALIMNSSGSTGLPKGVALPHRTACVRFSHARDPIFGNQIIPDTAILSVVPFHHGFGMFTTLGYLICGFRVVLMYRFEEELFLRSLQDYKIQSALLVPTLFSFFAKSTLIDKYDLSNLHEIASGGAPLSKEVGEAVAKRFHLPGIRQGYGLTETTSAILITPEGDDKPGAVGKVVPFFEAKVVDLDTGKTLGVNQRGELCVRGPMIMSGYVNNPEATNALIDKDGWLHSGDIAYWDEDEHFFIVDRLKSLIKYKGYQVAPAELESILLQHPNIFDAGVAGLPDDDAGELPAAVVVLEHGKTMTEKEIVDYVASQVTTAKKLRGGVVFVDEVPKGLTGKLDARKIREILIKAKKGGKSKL
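Purified P. pyralis luciferase (10nM final) with 10uM D-luciferin and 10uM ATP (Km levels) in 50mM Tris acetate pH 7.5, 10mM Mg acetate, 0.01% Tween-20, 0.05% BSA; qHTS 6-point titration, ~60 µM downward; luminescence read.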
ELG1 genotoxic: inducers of genotoxicity in HEK293T ELG1-luciferase cells. HEK293T ELG1-luciferase reporter, luminescence, 16 h. Potency, µM (series often up to 46 µM), actives largely listed as activators. actives 1.3% (n = 330,000); note: nearly all actives have a fitted effect of over 60% in size
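ELG1-luciferase HEK293T cells, 2,000/well; compound pinned in; 16 hr, 37 °C, 5% CO2; ONE-Glo, 30 min RT; luminescence on CCD imager.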
NPC1 prom act: activates the NPC1 promoter | Huh7 NPC1 promoter luciferase reporter, 24 h | Potency, µM (top dose mostly 9.22 µM), most hits filed as activators | actives 2.4% (n = 320,000); note: nearly all actives have a fitted effect of over 60% in size
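Readout is luciferase luminescence, reflecting NPC1 promoter activation in stably transfected Huh7 cells after 24 h compound exposure at 37 °C in reduced-serum medium with 10% FBS.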
ELG1 DNA repair: ELG1-dependent DNA repair inhibition; HEK293T ELG1-luciferase reporter, luminescence, 16 h; DNA damage induced by 5-fluorouridine; Potency, µM (series often up to 46.1 µM), actives largely listed as inhibitors; actives 2.3% (n = 330,000); note: nearly all actives have a fitted effect of over 55% in size
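Reporter activity after DNA damage by 5-fluorouridine is monitored. Compound-treated cells incubate 16 hr at 37 °C, then ONE-Glo is added for 30 min before luminescence reading.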
Of the large screens only hits and unclear results are named; the others gave an inactive call. Most compounds without a hit are left out; they make up all but 9.4% or so of the library. Calls come from the whole dose curve; as a rule, active = well fitted curve in the direction sought with a large enough effect; inconclusive = small, poorly fitted or top-dose-only effect, or another doubt; inactive = no such curve, though single readings can be large; an effect the other way counts as inactive or inconclusive.

CC(C)(C)c1nnc(NC(=O)c2ccc3c(c2)OCO3)s1	Rab9 promoter act 2.5µM, FLuc counter 6.7µM, ELG1 genotoxic inconclusive, NPC1 prom act 2µM, ELG1 DNA repair inconclusive (no result: SMN2 splice up)
Cc1cc(C)cc(N2CCn3c2nc2c3c(=O)n(Cc3c(F)cccc3Cl)c(=O)n2C)c1	none (no result: Rab9 promoter act, SMN2 splice up, ELG1 genotoxic, NPC1 prom act, ELG1 DNA repair)
COc1ccc(CCN(C)Cc2ccc(C(=O)Nc3ccccc3)cc2)cc1OC	ELG1 DNA repair 7.3µM (no result: SMN2 splice up)
Cc1cc(O)c(C2=Nc3ccccc3SC(c3ccc(Cl)cc3)C2)c(=O)o1 (centres undefined)	FLuc counter 4.8µM, ELG1 genotoxic 7.3µM, ELG1 DNA repair inconclusive
Cc1ccc(N2CC(C(=O)Nc3ccc4c(c3)OCO4)CC2=O)cc1C (centres undefined)	none (no result: SMN2 splice up)
CNC(=O)/C(C#N)=C/c1c(N2CCN(c3cccc(Cl)c3)CC2)nc2c(C)cccn2c1=O	ELG1 DNA repair 21µM (no result: SMN2 splice up)
CCc1ccc(C(=O)Nn2c(C)nc3ccccc3c2=O)cc1	none (no result: SMN2 splice up)
Cc1nc2c(C)cccc2cc1C(=O)N/N=C/c1ccc(O)cc1	FLuc counter inconclusive
CC(=O)Nc1ccc(SCC(=O)N2CCN(S(=O)(=O)c3ccccc3)CC2)cc1	none (no result: SMN2 splice up)
Cc1cc(=O)oc2cc(OC(=O)c3ccco3)ccc12	FLuc counter 16.9µM (no result: SMN2 splice up)
C/C(=N\N=c1/sc2ccccc2n1C)c1ccccn1	Rab9 promoter act inconclusive, SMN2 splice up inconclusive, FLuc counter 16.9µM, ELG1 genotoxic inconclusive, NPC1 prom act inconclusive, ELG1 DNA repair inconclusive
CC(=O)c1c(C)[nH]c(C(=O)OCC(=O)Nc2cccnc2Cl)c1C	ELG1 DNA repair inconclusive (no result: Rab9 promoter act, SMN2 splice up, FLuc counter, NPC1 prom act)
CCNC(=S)NNC(=O)c1csc2c1CCC(C)C2 (centres undefined)	none
Cc1ccc(C)c(Nc2ncnc3onc(C)c23)c1	none (no result: Rab9 promoter act, SMN2 splice up, ELG1 genotoxic, NPC1 prom act, ELG1 DNA repair)
NC(=O)c1sc(-c2ccsc2)cc1NS(=O)(=O)c1ccc(C(F)(F)F)cc1	ELG1 DNA repair 18µM (no result: SMN2 splice up)
COc1ccc(CN=C2NN=C(c3cccc(OC)c3)CS2)cc1	Rab9 promoter act inconclusive, SMN2 splice up 28µM, FLuc counter inconclusive, ELG1 DNA repair inconclusive
CCN1C(=O)/C(=C/C=C2/SCCN2C)SC1=S	Rab9 promoter act 0.447µM, SMN2 splice up inconclusive, FLuc counter 0.849µM, ELG1 genotoxic inconclusive, NPC1 prom act 0.447µM, ELG1 DNA repair inconclusive
Cc1nc(C)c(-c2csc(NCc3ccccc3)n2)s1	FLuc counter inconclusive
CNC(=O)/C=C/c1cccc(C(F)(F)F)c1	none
Oc1cc2c(cc1O)[C@H]1c3ccc(O)c(O)c3OC[C@@]1(O)C2	FLuc counter 15µM
O=C1/C(=N\S(=O)(=O)c2cccs2)C([n+]2ccc(CCCc3ccccc3)cc2)=C([O-])c2ccccc21	ELG1 DNA repair 13µM (no result: SMN2 splice up)
CCCC(=O)c1cc2c(cc1NC(=O)c1cccs1)OCCO2	none
CCOC(=O)c1c(C)oc2c1c1c(c3ccccc32)OCN(Cc2cccnc2)C1	FLuc counter 27µM, ELG1 genotoxic 15µM, ELG1 DNA repair inconclusive
CCOC(=O)c1ccc(NCc2nc3ccccc3n2C)cc1	Rab9 promoter act 3.2µM, FLuc counter inconclusive, NPC1 prom act 3.2µM, ELG1 DNA repair inconclusive (no result: SMN2 splice up)
Cc1c(C(=O)N2CCC(C(=O)Nc3ccc(F)cc3)CC2)sc2nc[nH]c(=O)c12	none (no result: Rab9 promoter act, SMN2 splice up, ELG1 genotoxic, NPC1 prom act, ELG1 DNA repair)
CCOC(=O)Cc1csc(NC(=O)COc2ccc(OC)cc2)n1	FLuc counter 19µM
COc1cc(OC)cc(C(=O)Nc2ccc(C(=O)Nc3ccccc3OC)cc2)c1	ELG1 DNA repair 16µM (no result: Rab9 promoter act, SMN2 splice up, FLuc counter, NPC1 prom act)
C[C@H](NCCN(C)C)[C@@H]1CCC2C3CCc4cc(O)ccc4[C@H]3CCC21C (some centres undefined)	none (no result: Rab9 promoter act, FLuc counter, ELG1 genotoxic, NPC1 prom act, ELG1 DNA repair)

Assay outcomes from PubChem BioAssay.
